69 sequences from PubChem BioAssay AID1508600 (Functional Genomics Laboratory (NCATS/FGL), 2020) can be followed below.

The campaign covered roughly 53,000 sequences. About 3,700 (7%) were called active. Many of the other results were omitted from the sample, so actives are more common in it than they were. A number with no mark means an inactive call.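 Rule for the calls: active = gene knockdowns whose robust z-score for IL-1 alpha signal is at least 2 or at most -2, so actives lie on both sides; inactive = the rest.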

A short description of this test: Components of the Cytosolic LPS Sensing Pathway: Gene Identification via Genome-wide siRNA Screen.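 Note: robust z of the log signal after scaling to non-targeting control siRNA wells of the plate.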 The conditions noted are these: RAW264.7 macrophages, IL-1a HTRF, actives lie on both sides, screened at 100 nM (by protocol), cells primed 5 h with Pam3CSK4 first. In short, it runs like this:
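Using IL-1a HTRF as read-out, the screen measured release from RAW264.7 cells after 48h siRNA knockdown (100 nM), 5 h Pam3CSK4 priming and 24 h cytosolic LipidA. Values were expressed relative to negative-control wells as robust z-scores.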
For orientation: TR-FRET usually uses a lanthanide donor and a delayed reading to cut background.
As to CCCAAAGCCCUUUUAAACUTT against Hmbs, the z-score is 0.301.
The figure for CCAAAACGGAAUCCUAAUATT against Nyap2 is -1.34; for CCAGGUGUACCUUACGUUGTT against Eif4ebp2 it is 1.05; for GGACAUAGAUCUACCUGAATT against Ctsb it is -1.48.
For GGAGCUUUGAAGAGACUGGTT against Olfr117, the z-score was -2.32 (active).
The figure for GGGAAUUUACCAAGUACCCTT against Nedd9 is 1.53; for GCAUGGUAUCAGGUACAUATT against Med9 it is 2.2 (active).
Regarding CCAUGUUCCAGUUAAUGACTT against Ptch1, the z-score is -0.419.
The figure for GCCUAACCUGGUAUCCCAGTT against Zfp92 is -1.03.
The figure for CCAUAGAGUGGAUAGUCAUTT against Rsl1 is 0.385.
The figure for GGCUGCUAUCAUGGAAUUATT against Ppp2cb is 0.924.
“GGUUCCAUCUUCUCAGGACTT against Olfr395”: the z-score was 1.01.
For GGAACAUAUACUGGACAGATT against Zfp825 the value was 0.436.
For GCAGAGCGAUUAUAUGGACTT against Rnpepl1 the value was -0.308; for GGUAUGCAGUGAAGAGGAUTT against Paqr9, 2.52 (active).
For CCCAAAACGGUAGCUUAAGTT against Rcc1 the value was -0.0143.
For the sequence GCACAUCUUGGACCGUUUCTT against Lhx3, the z-score was 0.851.
For GGUACUUUGGAAAGAAGAGTT against Yeats4 the value was -1.27.
As for GGUCAUGGCUACUUCAUCCTT against Dok7, the z-score is 0.583.
For GGACGAGGAGUACGAGCAATT against Nfkbia the value was 2.6 (active); for GCAGAAGGUACUACUAUCGTT against Rcsd1, 0.669; for CCAAAAAAGUUAGUUGUGGTT against Phf6, 1.23.
For “GCAUUUAGGUCUGAUAAAGTT against Gpr61” the value was 0.00391; for GGACUGUACAGUGGCAUUATT against Cd70, -1.69; for GGCUAGCAUUAGCCACAGATT against Enpp3, -2.33 (active).
The figure for GGGCAGAUGUAAUUCUUGUTT against Ctsm is 1.91; for CCUGUAGGAGUGACUUCCUTT against Crbn it is 0.223; for CCAGAGUCUUUGGUAAUGCTT against Krtap3-3 it is 1.07.
Turning to CCCAGCUAGACAGUCUUUCTT against Il11, the z-score is 2.58 (active).
For GGCUUUUCACAAAACUGUUTT against Zfp120 the value was 1.07; for CCUCAAACUAACCACUCACTT against Olfr1045, -1.13; for GGAUGUCCGGAAGAUGUUUTT against Celf3, -0.284.
The figure for CCCUCUAUCAGUUACCCUGTT against Mcpt2 is 0.686.
The figure for GCAUCUGUGCCGAUUAAAATT against Asb15 is 1.32; for GGUCCUACCUUGAAGCUCCTT against Ado it is 0.816.
In the case of GGAAGUUUUGUUCCUGCAUTT against Nars2, the z-score is -0.0244.
The figure for GGUUUUGAAAUUCCAGAAUTT against Nol9 is -0.22; for CCAUGGCACAGACAGCUAUTT against Celf1 it is -2.02 (active); for GGCAAGUCUUUAAAAGUCCTT against Xrcc2 it is -1.48.
The figure for GCCAGAAGUGAAAAUCGAATT against Fkbp14 is 0.509; for CCAUCCGUAACAUCGACUGTT against Mboat7 it is -0.293; for GCGAUUGUGCUUUUGAGCCTT against Tanc2 it is 1.97.
For GGCAUUUCAUAGAGAGAAUTT against LTO1 the value was -2.21 (active); for GGAGAAGUCAUGAAACAAATT against Prkn, 0.349; for GGACAAUAGGAGCCUUUAATT against Vmn1r211, 0.125.
Take GGAUAAUGAGCUGAACAUATT against Nek7: the z-score is -0.0844.
For GGUGGUUCUGGUGUACAGUTT against Nxf1 the value was -1.98; for GCUGUGGACGGACUCUAUATT against Dhodh, 0.00503; for GCUGGAUAGCUAAAAUGAUTT against Gimap5, -0.0294.
The figure for GCACAGGUCUAAUUCGUCUTT against Grik1 is -2.78 (active); for GGUCAAGGAGUUCAUUCUGTT against Matn2 it is -1.33; for GGAACUUGACAAAGUCUACTT against Panx1 it is 1.2.
As for GUUCCGACUGAACUUGUAUTT against Psmb3, the z-score is -2.55 (active).
For GCUUACCAGAUUGUAUGUATT against Mrgpra1 the value was 0.533.
For GGCAGCAAGGAAACUAUUATT against Kpna3 the value was 1.39.
The figure for GGAGCCUUUAAUCUCAUUATT against Wbp1 is -0.463.
For GCUGUAAUGCUAAUGACAUTT against Gpr22, the z-score is 1.23.
Regarding GGAGCUAAACCAAUGGCAATT against Txndc15, the z-score is 0.479.
The figure for GGCUUUCCAGAAGACAGAATT against Cyp2s1 is 0.469; for GCUGGCUGUUUCACUACAGTT against Tdh it is 3.19 (active).
For UUCAUGUAGGUCUACUAUUTT against Olfr203 the value was -0.104.
For GGAUUAUCAAUGAAUAGCATT against Gabrb2 the value was 0.913; for GCCUGAUCUACUGUGGUCCTT against Olfr1347, -0.167; for GGCUCCAAGGGAUUUGGUUTT against Rbfox1, 2.77 (active).
Regarding GGUCUACAACCAAAUCUGCTT against Clec7a, the z-score is -0.531.
With GGUGAAAUGAGAAUACUUGTT against Erap1, the z-score was 1.07.
For GGAGCAAUCUGUUAAACUATT against Vash2 the value was 0.318.
For CCUGGUAUAUUACCGCUUCTT against P3h4 the value was 0.519.
For GGAGAAGCCAAAAGAAUGCTT against Xrn2 the value was -0.76.
